According to PubChem BioAssay (NCI):
About 79,000 compounds went through this panel and 15% of them were active in at least one assay; those are over-represented in the sample as a whole. Active and inactive are the calls of the source. Rule as the data show it: active = growth inhibition above about 70%; inactive = the rest.

How the values were obtained:
[1] = NCI Yeast Anticancer Drug Screen. Data for the rad50 strain (AID 155);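 also: 0% = growth of vehicle-only cultures of the same strain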; details: S. cerevisiae rad50 strain growth inhibition, active compounds read high
How it was run: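 Yeast carrying a defined DNA repair defect were exposed to test compounds, and growth was compared with vehicle-treated controls to give percent inhibition.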

[2] = NCI Yeast Anticancer Drug Screen. Data for the mec2-1 strain (AID 157); details: S. cerevisiae mec2-1 strain, active compounds read high
How it was run: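 Vehicle-treated cultures served as reference for growth inhibition of compound-exposed mec2-1 yeast.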

[3] = NCI Yeast Anticancer Drug Screen. Data for the sgs1 mgt1 strain (AID 161);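 also: 0% = growth of cultures given vehicle only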; details: S. cerevisiae sgs1 mgt1 strain, active compounds read high
How it was run: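 Inhibition of yeast growth, normalised to vehicle-treated controls, is reported for a strain bearing genetic alterations in DNA damage repair.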

[4] = NCI Yeast Anticancer Drug Screen. Data for the cln2 rad14 strain (AID 165);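 also: 0% = growth equal to vehicle treated cultures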; details: S. cerevisiae cln2 rad14 strain, active compounds read high
How it was run: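 Each compound was tested on cln2 rad14 yeast. Inhibition of growth was calculated against vehicle-exposed controls.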

[5] = NCI Yeast Anticancer Drug Screen. Data for the bub3 strain (AID 167); details: S. cerevisiae bub3 mutant strain, active compounds read high
How it was run: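 Compounds were applied to a genetically altered yeast strain carrying a cell-cycle control defect. Growth inhibition was scored against vehicle-treated controls.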

[6] = NCI Yeast Anticancer Drug Screen. Data for the mlh1 rad18 strain (AID 175); details: S. cerevisiae mlh1 rad18 strain growth inhibition, active compounds read high
How it was run: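 Vehicle-treated cultures served as the reference for growth inhibition in a yeast strain carrying DNA damage repair alterations exposed to each compound.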

[7] = at 5.0 µM (retest, dose inferred, filed as 0.5)
[8] = at 50.0 µM (retest, dose inferred, filed as 5.0)

Measured: growth inhibition

COC(=O)c1nc(NC#N)[nH]c(=O)c1CCCCCc1cnc(NC#N)nc1
inactive: [1]; [7] -3% | [1]; [8] 1% | [1]; at 50.0 µM -2.4% | [2]; [7] -2% | [2]; [8] -2% | [2]; at 50.0 µM 4.05% | [3]; [7] -1% | [3]; [8] 4% | [3]; at 50.0 µM -3.25% | [4]; [7] -4% | [4]; [8] 1% | [4]; at 50.0 µM 7% | [5]; [7] 0% | [5]; [8] -1% | [5]; at 50.0 µM -0.4% | [6]; [7] 0% | [6]; [8] -2% | [6]; at 50.0 µM -6.1%

CN1CCCN(C)C1c1cc([N+](=O)[O-])ccc1O
inactive: [1]; [7] 25% | [1]; at 50.0 µM 49.5% | [2]; [7] 3% | [3]; [7] 7% | [4]; [7] 11% | [5]; [7] -6% | [6]; [7] 7%
active: [1]; [8] 95% | [2]; [8] 92% | [2]; at 50.0 µM 98.2% | [3]; [8] 96% | [3]; at 50.0 µM 97.7% | [4]; [8] 93% | [4]; at 50.0 µM 87.3% | [5]; [8] 95% | [5]; at 50.0 µM 96.8% | [6]; [8] 99% | [6]; at 50.0 µM 98.9%

O=c1cccccc1[O-].O=c1cccccc1[O-].O=c1cccccc1[O-].[Nd+3]
inactive: [1]; [7] 11% | [1]; [8] 11% | [2]; [7] 20% | [2]; [8] 20% | [3]; [7] 15% | [3]; [8] 15% | [4]; [7] 3% | [4]; [8] 3% | [5]; [7] 9% | [5]; [8] 9% | [6]; [7] 13% | [6]; [8] 13%
active: [1]; at 50.0 µM 91.9% | [2]; at 50.0 µM 91% | [3]; at 50.0 µM 89.3% | [4]; at 50.0 µM 80.9% | [5]; at 50.0 µM 92.5% | [6]; at 50.0 µM 87.2%

O=c1c(-c2ccccc2)coc2cc(O)ccc12
inactive: [1]; [7] -14% | [1]; [8] 8% | [1]; at 50.0 µM 60.6% | [2]; [7] 5% | [2]; [8] 23% | [2]; at 50.0 µM 36.9% | [3]; [7] -6% | [3]; [8] 16% | [3]; at 50.0 µM 63.3% | [4]; [7] -12% | [4]; [8] -12% | [4]; at 50.0 µM 18.1% | [5]; [7] -25% | [5]; [8] 34% | [6]; [7] -3% | [6]; [8] 12% | [6]; at 50.0 µM 4.9%
active: [5]; at 50.0 µM 75.8%

CCOC(=O)C1(C#N)C(c2ccccc2)C1(C#N)C#N (configuration not stated)
inactive: [1]; [7] 18% | [2]; [7] 29% | [3]; [7] 31% | [3]; [8] 34% | [4]; [7] 9% | [5]; [7] 14% | [6]; [7] 42%
active: [1]; [8] 85% | [1]; at 50.0 µM 97.9% | [2]; [8] 96% | [2]; at 50.0 µM 99.3% | [3]; at 50.0 µM 98.5% | [4]; [8] 76% | [4]; at 50.0 µM 97.8% | [5]; [8] 92% | [5]; at 50.0 µM 97.4% | [6]; [8] 98% | [6]; at 50.0 µM 98.8%

Cc1c(N)ccc(O)c1C
inactive: [1]; [7] 1% | [1]; [8] 46% | [2]; [7] -1% | [2]; [8] 30% | [3]; [7] -2% | [3]; [8] 37% | [3]; at 50.0 µM 43.2% | [4]; [7] -3% | [4]; [8] 17% | [5]; [7] 1% | [5]; [8] 41% | [6]; [7] 1% | [6]; [8] 35%
active: [1]; at 50.0 µM 87.7% | [2]; at 50.0 µM 90.9% | [4]; at 50.0 µM 86.3% | [5]; at 50.0 µM 96.8% | [6]; at 50.0 µM 96.6%

CC(C)(CC#N)c1cc(CC(C)(C)c2cc(CC(C)(C)c3cc(CC(C)(C)C4(C)OCCO4)no3)no2)no1
inactive: [1]; [7] -2% | [1]; [8] 2% | [1]; at 50.0 µM 16.8% | [2]; [7] -4% | [2]; [8] -2% | [2]; at 50.0 µM 2.6% | [3]; [7] -2% | [3]; [8] 6% | [3]; at 50.0 µM -17.4% | [4]; [7] 1% | [4]; [8] -4% | [4]; at 50.0 µM 0.5% | [5]; [7] -3% | [5]; [8] 0% | [5]; at 50.0 µM -1.9% | [6]; [7] -2% | [6]; [8] -8% | [6]; at 50.0 µM 12.8%

CCN(CC)C(=O)C(C)OC(C)=O (configuration not stated)
inactive: [1]; [7] -1% | [1]; [8] 0% | [1]; at 50.0 µM -21.4% | [2]; [7] 2% | [2]; [8] 1% | [2]; at 50.0 µM 17.6% | [3]; [7] 2% | [3]; [8] -1% | [3]; at 50.0 µM -11.8% | [4]; [7] -2% | [4]; [8] -3% | [4]; at 50.0 µM -16% | [5]; [7] 2% | [5]; [8] -5% | [5]; at 50.0 µM 8.7% | [6]; [7] 1% | [6]; [8] 3% | [6]; at 50.0 µM 27.1%

CSc1ccc(/C=C2\CN(C)C/C(=C\c3ccc(SC)cc3)C2=O)cc1
inactive: [1]; [7] 43% | [1]; [8] 52% | [2]; [7] -7% | [2]; [8] 32% | [3]; [7] 36% | [3]; [8] 61% | [4]; [7] 34% | [4]; [8] 33% | [4]; at 50.0 µM 68.4% | [5]; [7] 25% | [5]; [8] 45% | [5]; at 50.0 µM 44% | [6]; [7] 29% | [6]; [8] 15%
active: [1]; at 50.0 µM 73.5% | [2]; at 50.0 µM 70% | [3]; at 50.0 µM 91.6% | [6]; at 50.0 µM 82.8%
